The panel holds about 83,000 compounds, 20% with a hit somewhere; the sample as a whole holds those more often.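 The endpoint reported here, percent growth, reads 100 for growth as untreated, 0 for no net growth and -100 for all cells dead.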 Activity calls are given as the source filed them. The calls were made as follows: active = growth percent below 10; inactive = the rest.
Columns and labels:
Experiment in all cases: NCI-60 one-dose screen, 48 h (100 = growth as untreated, 0 = no growth, -100 = all killed)
Conditions in all cases: 10 µM unless noted
NCI-H23 lung = test system: NCI-H23 lung
NCI-H226 lung = test system: NCI-H226 lung
NCI-H322M lung = test system: NCI-H322M lung
HOP-62 NSCLC = test system: HOP-62 NSCLC
NCI-H460 lung = test system: NCI-H460 lung
HOP-92 NSCLC = test system: HOP-92 NSCLC
NCI-H522 lung = test system: NCI-H522 lung
A549/ATCC NSCLC = test system: A549/ATCC NSCLC
786-0 renal = test system: 786-0 renal
COLO 205 colon = test system: COLO 205 colon
DU-145 prostate = test system: DU-145 prostate
K-562 leukemia = test system: K-562 leukemia
MALME-3M melanoma = test system: MALME-3M melanoma
MDA-MB-231 breast = test system: MDA-MB-231 breast
SF-268 CNS = test system: SF-268 CNS
SF-295 CNS = test system: SF-295 CNS
SF-539 CNS = test system: SF-539 CNS
M14 melanoma = test system: M14 melanoma
RXF 393 renal = test system: RXF 393 renal

SMILES | growth (NCI-H23 lung) | growth (NCI-H226 lung) | growth (NCI-H322M lung) | growth (HOP-62 NSCLC) | growth (NCI-H460 lung) | growth (HOP-92 NSCLC) | growth (NCI-H522 lung) | growth (A549/ATCC NSCLC) | growth (786-0 renal) | growth (COLO 205 colon) | growth (DU-145 prostate) | growth (K-562 leukemia) | growth (MALME-3M melanoma) | growth (MDA-MB-231 breast) | growth (SF-268 CNS) | growth (SF-295 CNS) | growth (SF-539 CNS) | growth (M14 melanoma) | growth (RXF 393 renal)
COc1ccc(CCCc2c3[n+](cc4c(OC)c(OC)ccc24)CCc2cc4c(cc2-3)OCO4)cc1 | 47.4% (inactive) | 88.4% (inactive) | 96.1% (inactive) | 78.6% (inactive) | 52.4% (inactive) | 77.8% (inactive) | 38.7% (inactive) | 61.2% (inactive) | 92.2% (inactive) | -11.2% (active) | 79.3% (inactive) | 57.8% (inactive) | 94.4% (inactive) | 84.6% (inactive) | 63% (inactive) | 78.9% (inactive) | 92.3% (inactive) | 85.1% (inactive) | 
C=C1[C@@H](O)C[C@H]2C(C)(C)C[C@H](Cl)C[C@]2(C)[C@H]1C[C@H](O)[C@H]1CC(=O)NC1=O | -36.2% (active) | -25.8% (active) | -8.41% (active) | -38.4% (active) | -11.5% (active) | -13.5% (active) | -36.8% (active) | -14.1% (active) | -33.2% (active) | -62.5% (active) | -29.1% (active) | 1.91% (active) |  | -31% (active) | -20.8% (active) | -29.2% (active) | -35.4% (active) | -75.5% (active) | -63.2% (active)
CCN(CC)C(=O)C[N+](C)(C)CCOC(c1ccccc1)c1ccccc1 | 95.2% (inactive) | 102% (inactive) | 104% (inactive) | 103% (inactive) | 109% (inactive) | 113% (inactive) | 105% (inactive) | 101% (inactive) | 102% (inactive) | 112% (inactive) | 103% (inactive) | 109% (inactive) | 98.5% (inactive) | 117% (inactive) | 103% (inactive) | 99.5% (inactive) | 102% (inactive) | 100% (inactive) | 
Cc1nn(-c2nc3ccccc3[nH]2)c2c1C(c1ccc(OCc3ccc(F)cc3)cc1)CC(=O)N2 (configuration not stated) | 46.9% (inactive) | 74.5% (inactive) | 70.4% (inactive) | 69.5% (inactive) | 48% (inactive) | 72% (inactive) | 30.5% (inactive) | 41.8% (inactive) | 63.4% (inactive) | 103% (inactive) | 96% (inactive) | 87.6% (inactive) | 81.3% (inactive) | 42.8% (inactive) | 46.7% (inactive) | 19% (inactive) | 56.7% (inactive) | 58.5% (inactive) | 
N#CC1(C#N)C(c2cccs2)NC(c2cccs2)C1(C#N)C#N (configuration not stated) | 95% (inactive) | 102% (inactive) | 98% (inactive) | 95% (inactive) | 110% (inactive) | 113% (inactive) | 95.9% (inactive) | 100% (inactive) | 101% (inactive) | 106% (inactive) | 102% (inactive) | 95.8% (inactive) | 99.2% (inactive) | 104% (inactive) | 98.1% (inactive) | 95.6% (inactive) | 97.6% (inactive) | 102% (inactive) | 
COc1ccc(C2OC(c3cc(-c4cc5ccccc5o4)nn3-c3ccccc3)=NN2C(C)=O)cc1 (configuration not stated) | 92.5% (inactive) | 91% (inactive) | 97.9% (inactive) | 91.4% (inactive) | 104% (inactive) | 74.1% (inactive) | 83.4% (inactive) | 102% (inactive) | 92.9% (inactive) | 103% (inactive) | 101% (inactive) | 93.1% (inactive) | 107% (inactive) | 95.9% (inactive) | 97.7% (inactive) | 100% (inactive) | 98.6% (inactive) | 99% (inactive) | 
O=c1nc2c(-c3nc4ccccc4s3)n[nH]n2c2sc3c(c12)CCCC3 | 98.2% (inactive) | 90.1% (inactive) | 107% (inactive) | 90.5% (inactive) | 102% (inactive) | 90.7% (inactive) | 99.9% (inactive) | 96.1% (inactive) | 102% (inactive) | 106% (inactive) | 104% (inactive) | 92.3% (inactive) | 104% (inactive) | 93.7% (inactive) | 97.6% (inactive) | 89.8% (inactive) | 105% (inactive) | 98.8% (inactive) | 
COc1cc(C(=O)NNC(=O)c2ccc(NC(=O)CCl)cc2)cc(OC)c1OC | 78.9% (inactive) | 95.5% (inactive) | 88.5% (inactive) | 72.7% (inactive) | 99.5% (inactive) | 99% (inactive) | -34.4% (active) | 77% (inactive) | 95.3% (inactive) | 106% (inactive) | 91% (inactive) | 53.7% (inactive) |  | 51.1% (inactive) | 76.8% (inactive) | 93.7% (inactive) | 91.5% (inactive) | 82.6% (inactive) | 92.9% (inactive)
CCCCCCCCCCCC[n+]1ccccc1 | 8.58% (active) | 24.4% (inactive) | 55.7% (inactive) | -8.28% (active) | 3.69% (active) | -24.8% (active) | 1.19% (active) | 9.04% (active) | -16.8% (active) | -74% (active) | 16% (inactive) | 6.1% (active) | 0.501% (active) | -2.58% (active) | 11.5% (inactive) | -36.5% (active) | -2.41% (active) | -41.3% (active) | 
